In PubChem BioAssay AID778 (Sanford-Burnham Center for Chemical Genomics, 2007) one finds inhibition data, which are given here for 103 molecules.

Structures are written as SMILES. The campaign covered roughly 96,000 compounds. About 20,000 (21%) were called active.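 Rule for the calls: active = CYP2C19 inhibition above a set limit at 5 µM in the primary screen (cut at about 50% in these data); inactive = the rest.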 Not all results are given here.

The assay deals with Cytochrome P450 2C19 (Homo sapiens) (UniProt P33261). Nature of the assay: blockers of cytochrome P450 2C19 activity – biochemical, luminescence, ADME assay, primary screen (AID 778).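 Note: plate controls were negative control wells for no effect and 2.5 mM tranylcypromine positive control for full effect.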 To be noted: CYP2C19 Supersomes, luciferin-H EGE luminescence, 30 min; at 5 µM; stronger effect = higher value.
Cytochrome P450 2C19 (Homo sapiens), sequence (P33261 whole entry, looked up): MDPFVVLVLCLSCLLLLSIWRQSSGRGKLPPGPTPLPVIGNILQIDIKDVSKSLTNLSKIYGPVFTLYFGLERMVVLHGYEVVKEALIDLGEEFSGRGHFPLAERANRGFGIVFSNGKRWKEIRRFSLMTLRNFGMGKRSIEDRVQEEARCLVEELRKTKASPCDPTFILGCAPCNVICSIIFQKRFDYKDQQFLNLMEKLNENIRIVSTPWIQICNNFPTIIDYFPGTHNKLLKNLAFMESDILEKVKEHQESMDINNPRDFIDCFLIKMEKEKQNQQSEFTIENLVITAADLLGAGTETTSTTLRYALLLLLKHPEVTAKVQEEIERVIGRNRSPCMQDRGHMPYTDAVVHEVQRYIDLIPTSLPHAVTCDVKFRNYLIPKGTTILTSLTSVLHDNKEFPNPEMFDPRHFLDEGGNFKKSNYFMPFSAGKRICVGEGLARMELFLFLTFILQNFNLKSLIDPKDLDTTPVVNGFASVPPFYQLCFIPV
The term inhibition denotes the relative decrease from the control value, in per cent. On to `COC(=O)c1ccc(NC(=O)CN(c2ccc(C)cc2)S(=O)(=O)c2c(C)n[nH]c2C)cc1`, for which the inhibition was 35% (inactive).

For the molecule `Cc1nc(C)c(C(=O)Nc2ccc(C)c(F)c2)o1`, the inhibition is -9% (inactive). Turning to `Cc1ccc(N2C(=O)c3ccccc3C2(O)c2ncc[nH]2)cc1` (stereo not drawn), the inhibition was 5.2% (inactive). For the molecule `CC(C)Cc1ccc(S(=O)(=O)N2CCN(C(=O)c3ccco3)CC2)cc1`, the inhibition was 28.1% (inactive).

With `COc1cccc(NC(=O)CN(C)S(=O)(=O)c2ccc(C)cc2)c1`, the inhibition was 78.9% (active). Regarding `CN(C)c1ccc(-n2cccc2/C=C2/SC(=Nc3ccc(F)cc3)NC2=O)cc1`, the inhibition was 2.9% (inactive). On to `O=C(Nc1c2c(nn1-c1ccc(F)cc1)CS(=O)C2)C12CC3CC(CC(C3)C1)C2` (stereo not drawn), for which the inhibition was 9.1% (inactive). Regarding `CC(Oc1ccc2ccccc2c1)C(=O)NNC(=S)NC(=O)c1ccco1` (stereo not drawn), the inhibition is 56.8% (active).

Regarding `CCC(CC)C(=O)Nc1cccc(C(=O)N2CCCC2)c1`, the inhibition is 15.4% (inactive). `CC(C)CCNC(=O)C(C)N(C(=O)Cn1nnc(-c2ccc(F)cc2)n1)C1CCCC1` (stereo not drawn): the inhibition was 78.7% (active). With `Cc1ccc(OCC(O)CN2CCN(CC(O)COc3ccc(C)cc3Cl)CC2)c(Cl)c1` (stereo not drawn), the inhibition was -5.7% (inactive). The figure for `COc1ccc(C(=O)Nc2cc(C)ccc2NC(=O)COc2ccccc2)cc1` is 17% (inactive); for `COc1ccccc1Cn1c(=S)[nH]c2cc(C(=O)N3CCN(C)CC3)ccc2c1=O` it is -10.4% (inactive); for `O=c1c2ccccc2nnn1CSc1nc2sc3c(c2c(=O)n1CC1CCCO1)CCC3` (stereo not drawn) it is 56.4% (active). Turning to `O=C(c1ccc(O)cc1)c1ccc(C(=O)O)c(C(=O)O)c1`, the inhibition was -0.1% (inactive). The figure for `O=C(CSc1nnc(-c2ccccc2)o1)N1CCOCC1` is -12.3% (inactive); for `CCn1c(CSc2ncccn2)nnc1SCC(=O)N1c2ccccc2CC1C` (stereo not drawn) it is 18.8% (inactive); for `CCOC(=O)N1CC=C2C(C#N)=C(N)C(C#N)(C#N)[C@H](c3cccs3)[C@H]2C1` it is -4.5% (inactive). On to `CC(=O)C1=C(O)C(=O)N(c2ccc(S(N)(=O)=O)cc2)C1c1ccccc1F` (stereo not drawn), for which the inhibition was -8% (inactive). With `C=CCn1c(C)cc(C(=O)CN2C(=O)c3ccccc3C2=O)c1C`, the inhibition was 2.9% (inactive).

In the case of `CCOn1c(SC(C)C)nc2ccccc2c1=O`, the inhibition was -0.2% (inactive). Turning to `COc1ccc(C(F)(F)F)cc1N/C=C\c1nnnn1-c1ccc(C)cc1`, the inhibition was 40.8% (inactive). As for `Clc1ccc(-n2nnnc2CN2CCCCC2)cc1Cl`, the inhibition is 27.7% (inactive). The figure for `O=C(Nc1ccccc1)O/N=C1\CCCCC1c1ccc([N+](=O)[O-])cc1[N+](=O)[O-]` (stereo not drawn) is 36.8% (inactive).

In the case of `CN1/C(=c2/s/c(=C3/C(=O)N(c4ccccc4)NC3=Nc3ccccc3)n(C)c2=O)C(C)(C)c2ccccc21`, the inhibition was 38.5% (inactive). Consider `COC(=O)/C(=C\Nc1ccccc1)NC(=O)c1ccc(Cl)cc1Cl`, for which the inhibition was 49% (inactive). Turning to `O=C(CSCc1ccccc1)N1CCc2ccccc21`, the inhibition was 51.6% (active). With `Nc1ccc(-c2sc(N)nc2-c2ccccc2)cc1`, the inhibition is 61.8% (active). Turning to `O=C(Nc1ccccc1Cl)O/N=C(/c1ccccc1)c1ccccn1`, the inhibition is 21.3% (inactive). Take `O=C(NC(=O)c1ccccc1)NC(=O)c1ccccc1`: the inhibition was 21.7% (inactive). The figure for `CSc1nc(C)cc(SC(C(C)=O)C(=O)Nc2ccccc2)n1` (stereo not drawn) is 11.6% (inactive); for `CCCn1c(SCC(=O)Nc2c(C)cccc2C)nnc1C(C)C` it is 24.4% (inactive). The value for `CC(C)OC(=O)c1sc2nc3c(cc2c1N)C(=O)CCC3` was 7.1% (inactive); that for `Cc1cccc(C)c1N1CCN(S(=O)(=O)N2CCOCC2)CC1` was 22.7% (inactive). The value for `Cc1ccc(NC(=O)CN2CCC3(O)CCCCC3C2c2ccc3c(c2)OCO3)c(C)c1` (stereo not drawn) was 63.9% (active); that for `O=C(CSc1ncnc2c1cnn2CCc1ccccc1)Nc1ccc(F)cc1` was 7.1% (inactive). With `O=C(Nc1ncc2c(n1)-c1ccccc1OC2)c1ccc(Cl)cc1`, the inhibition was 12.7% (inactive). The figure for `CC(C)NC(=O)NC(=O)COC(=O)c1ccc(NC(=O)CC#N)cc1` is 0.7% (inactive); for `Cc1cc(NC(=O)CCC2COc3ccccc3O2)no1` (stereo not drawn) it is 23.1% (inactive); for `COc1cccc(CNc2nc3nc4c(c(=O)n3[nH]2)CCC4)c1` it is -17.3% (inactive). `CC1(C)Cc2ccccc2-c2nnc(-c3cccc(O)c3)n21`: the inhibition was -16.2% (inactive). On to `COc1ccccc1NC(=O)C1=C(C)NC2=C(C(=O)CCC2)C1c1ccc(C)o1` (stereo not drawn), for which the inhibition was 41.9% (inactive). The figure for `COC(=O)C(C)N(C#N)c1nc(C)nc(C)n1` (stereo not drawn) is 15.2% (inactive); for `NC(=O)N1CCCC1C(=O)Nc1ccc(Cl)c(Cl)c1` (stereo not drawn) it is 54.3% (active); for `Cc1nc2c(-c3ccccc3)c(C)[nH]n2c(=O)c1Cl` it is -1% (inactive). Regarding `Cc1nn(-c2ccccc2)c2[nH]c(C(F)(F)F)cc(=O)c12`, the inhibition was -2.2% (inactive).

Regarding `CCCC(=O)N1c2ccc(-c3csc(N)n3)cc2CC1C` (stereo not drawn), the inhibition was 4.4% (inactive). With `CCCCCOC(=O)c1ccc(N2C(=O)C3C4C=CC(C4)C3C2=O)cc1` (stereo not drawn), the inhibition is -13.5% (inactive). The value for `CCOC(=O)Cc1csc(NC(=O)CN(C)S(=O)(=O)c2ccc3c(c2)CCC(=O)N3)n1` was -17.1% (inactive); that for `CN1CCCC(OC(=O)COc2ccc(Br)cc2)C1` (stereo not drawn) was 27% (inactive). In the case of `CC1COC2C(O1)N(S(C)(=O)=O)CCN2S(C)(=O)=O` (stereo not drawn), the inhibition is -4.9% (inactive). For `COC(=O)Nc1ccc(S(=O)(=O)N(C)CC(F)(F)C(F)F)cc1`, the inhibition is 58.8% (active). Take `COc1ccc(/C=C2\CCCC3C2=NN(C(=O)c2scnc2C)C3c2ccc(OC)cc2)cc1` (stereo not drawn): the inhibition was 32.7% (inactive). Turning to `Cc1cc(C)cc(NC(=O)C2CCN(c3nc(C)cc(C)n3)CC2)c1`, the inhibition was -2.3% (inactive).

In the case of `O=C(O)c1ccc(F)c(S(=O)(=O)Nc2ccccc2)c1`, the inhibition was 7.1% (inactive).

With `CCCCc1nnc(NC(=O)CS(=O)(=O)Cc2ccccc2)s1`, the inhibition is 8% (inactive). With `O=C(NCc1ccccc1)C1C(=O)N(Cc2ccccc2)C(=O)C1C1(O)CCCC1` (stereo not drawn), the inhibition was 91.9% (active). For the molecule `Cn1cc(S(=O)(=O)N2CCC(Cc3ccccc3)CC2)c(=O)n(C)c1=O`, the inhibition was 69.7% (active). Consider `O=C(c1ccco1)N1CCN(C(=O)C2CC(c3ccc(F)cc3)=NO2)CC1` (stereo not drawn), for which the inhibition was 5.3% (inactive).

`O=C(c1ccc2c(c1)N(Cc1ccc(F)cc1)C(=O)CS2)N1CCOCC1`: the inhibition is 23.9% (inactive).

Turning to `COc1ccc(-c2nn(C)c(=O)c3ccccc23)cc1NC(=O)COc1ccccc1`, the inhibition is 25.6% (inactive). On to `Cc1cc2ncn(CCCCOc3ccccc3)c2cc1C`, for which the inhibition is 40.1% (inactive). With `Cc1nc(SCC(=O)Nc2cc(C)on2)c2c3c(sc2n1)CCCC3`, the inhibition was 7% (inactive).

As to `O=C(C1CCC1)N1CCc2cc(S(=O)(=O)NCc3cccnc3)ccc21`, the inhibition is 10% (inactive). Turning to `COc1ccc(-c2oc3ncn(Cc4ccco4)c(=N)c3c2-c2ccc(OC)cc2)cc1`, the inhibition was 33.8% (inactive).

As to `COCCCN1C(=O)c2ccc(C(=O)Nc3ccc(OC)cc3OC)cc2C1=O`, the inhibition was 61.8% (active). The figure for `CCN(CC)CCN1C(=O)C(=O)/C(=C(/O)c2ccccc2)C1c1ccccc1F` (stereo not drawn) is -0.3% (inactive); for `C#CCN(N(C)c1ncc(C(F)(F)F)cc1Cl)S(=O)(=O)c1ccc2ccccc2c1` it is 94.5% (active). In the case of `N#Cc1c(NC(=O)CSc2nc3ccccc3c(=O)n2Cc2ccco2)sc2c1CCCC2`, the inhibition was -5.2% (inactive). For `O=C1CCCc2c1[nH]c1ccc(Br)cc21`, the inhibition is 15.9% (inactive).

Take `CSCCC(C(=O)NC1=NCCS1)N1C(=O)c2ccccc2C1=O` (stereo not drawn): the inhibition was 17.5% (inactive). Take `Cc1ccc(C)c(NC(=O)C2Cc3ccccc3CN2C(=O)OCc2ccccc2)c1` (stereo not drawn): the inhibition is 62.3% (active).

On to `COc1cc2c(cc1OC)C(c1ccncc1)CC(=O)N2` (stereo not drawn), for which the inhibition was 16.4% (inactive). Turning to `CCOC(=O)c1[nH]c2ccc(OC)cc2c1NC(=O)N1CCOCC1`, the inhibition is 2.7% (inactive). With `Cc1nn2c(c1-c1ccccc1)N=C(c1ccco1)CC2c1ccccc1` (stereo not drawn), the inhibition is 66.2% (active). With `COc1cccc(OCCOc2cccc(/C=N/n3cnnc3)c2)c1`, the inhibition is 54.7% (active). Turning to `CCOC(=O)c1c(NC(=O)c2ccc(N3CCOCC3)c([N+](=O)[O-])c2)sc(C)c1C`, the inhibition was 2.9% (inactive). As for `CCN1CCCC1CNC(=O)Cn1cnc2ccc(S(=O)(=O)N3CCC(C)CC3)cc2c1=O` (stereo not drawn), the inhibition is -0.8% (inactive).

In the case of `O=C(O)c1ccc(-n2cccc2)cc1O`, the inhibition is 5.6% (inactive). For `COC(=O)C(CC(=O)Nc1cc(C)ccc1C)Nc1ccccc1OC` (stereo not drawn), the inhibition is 15.3% (inactive). In the case of `CCCn1c(C(O)c2ccc(OCC)cc2)nc2ccccc21` (stereo not drawn), the inhibition is 90.6% (active). As for `CC1CCc2sc3nc(N4CCN(CCO)CC4)n4ncnc4c3c2C1` (stereo not drawn), the inhibition is 37.2% (inactive).

For the molecule `O=C1OC(c2ccc(Cl)cc2)=N/C1=C\c1cccnc1`, the inhibition is 33.1% (inactive). For the molecule `CC(=O)c1cc2c(cc1NC(=O)CN1CCCCCC1)OCO2`, the inhibition is 15.4% (inactive). Regarding `COc1cccc2c1OCC1COc3c(c(=O)n(C)c(=O)n3C)C21` (stereo not drawn), the inhibition is -1% (inactive). Regarding `O=C(CN1C(=O)COc2ccccc21)NCCN1CCc2ccccc2C1`, the inhibition is 53.3% (active). For the molecule `COC(=O)C1=CN(C)C=C(C(=O)OC)C1c1ccc(Cl)cc1Cl`, the inhibition was 74.5% (active).

For the molecule `Cc1ccc(-n2c(C)cc(/C=N/Nc3ccc([N+](=O)[O-])cn3)c2C)c(C)c1`, the inhibition was -0.3% (inactive).

`CCN1CCN(Cc2nc3c(c(=O)n(C)c(=O)n3C)n2CC(=O)c2ccccc2)CC1`: the inhibition was 4.3% (inactive). For `COc1ccccc1CNCc1cccs1`, the inhibition was 31.8% (inactive). `O=C1c2cccc3cc(Br)cc(c23)C(=O)N1Nc1ccccc1`: the inhibition is 29.2% (inactive). As to `CN1CCN(S(=O)(=O)c2ccc(NC(=O)c3ccco3)cc2)CC1`, the inhibition was -15.6% (inactive). The figure for `Cc1noc(C)c1S(=O)(=O)N1CCCC(C(=O)Nc2nccs2)C1` (stereo not drawn) is 78.8% (active); for `CN1C(=O)c2ccc(NC(=O)c3c(F)c(F)c(F)c(F)c3F)cc2C1=O` it is -11.8% (inactive). The figure for `Cc1cccc(Cn2c(SCCO)nc3c2c(=O)n(C)c(=O)n3C)c1` is 51.7% (active); for `CC(C)c1nc2oc3c(N4CCN(C)CC4)ncnc3c2c2c1CCC2` it is 22.2% (inactive); for `COc1ccc(Oc2c(Cl)cnn(-c3ccccc3)c2=O)cc1` it is 29.7% (inactive).

`COc1cc(C(=O)NC(=S)NCc2ccco2)cc(OC)c1OC`: the inhibition was 28.5% (inactive). For `CCOC(=O)c1ccc(N2C(=O)CC(N3CC(C)OC(C)C3)C2=O)cc1` (stereo not drawn), the inhibition was 6.8% (inactive). Consider `CCOc1ccccc1C(=O)NCc1ccco1`, for which the inhibition was 14.6% (inactive).

`O=C(c1cnn2ccccc12)N1CCc2ccccc21`: the inhibition was 25.2% (inactive). On to `Cc1ccc(C(=O)NC2CCN(C(=O)N3CCOCC3)CC2)cc1`, for which the inhibition is -1.3% (inactive).

For the molecule `O=C(Cn1c(=S)nc2ccccn21)N1CCc2ccccc2C1`, the inhibition is 23.6% (inactive).
